The structures appear in SMILES notation. The source holds several records for some structures; these can differ, active in one and inactive in another. Active and inactive are the calls of the source. The calls were made as follows: active = hit-call score of the fitted dose curve at least 0.9, where 1 is the maximum; inactive = score below 0.9.

Usually AC50 stands for the midpoint of the concentration-response curve, whichever way the signal moves.

Sequence of human Peroxisome Proliferator-activated Receptor alpha (PPARa) Agonism, conducted at France lab site, PPARA (gene 5465) (Q07869 whole entry, looked up): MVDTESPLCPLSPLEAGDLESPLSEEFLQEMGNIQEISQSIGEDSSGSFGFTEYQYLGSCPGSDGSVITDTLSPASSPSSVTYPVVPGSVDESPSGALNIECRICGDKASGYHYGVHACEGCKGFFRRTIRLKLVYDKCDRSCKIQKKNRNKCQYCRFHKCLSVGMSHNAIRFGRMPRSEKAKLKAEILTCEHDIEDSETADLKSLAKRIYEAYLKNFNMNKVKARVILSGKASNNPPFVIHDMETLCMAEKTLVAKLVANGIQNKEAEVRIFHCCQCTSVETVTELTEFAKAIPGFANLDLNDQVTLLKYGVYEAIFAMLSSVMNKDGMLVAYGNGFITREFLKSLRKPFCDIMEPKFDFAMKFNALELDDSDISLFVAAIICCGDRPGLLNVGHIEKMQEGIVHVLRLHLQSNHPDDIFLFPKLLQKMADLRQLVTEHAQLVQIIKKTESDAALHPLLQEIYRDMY

For the test, the target named is human Peroxisome Proliferator-activated Receptor alpha (PPARa) Agonism, conducted at France lab site, PPARA (gene 5465) (UniProt Q07869). In words: ERF_FR_NR_COA_hPPARA: Eurofins (ERF) Nuclear Receptor (NR) Functional Coactivator Assay for human Peroxisome Proliferator-activated Receptor alpha (PPARa) Agonism, conducted at France lab site. How it is done:
ERF_FR_NR_COA_hPPARA is a biochemical, single-readout assay that uses extracted gene-proteins in a cell-free assay. Measurements were taken 2 hours after chemical dosing in a 384-well plate. See PPARalpha Human NHR Functional Agonist Coactivator Assay, Cerep.ERF_FR_NR_COA_hPPARA is an assay component calculated from the ERF_FR_NR_COA_hPPARA assay. It is designed to measure FRET using a type of binding reporter as detected by fluorescence intensity of GW7647 with fluorimetry technology.Data from the assay component ERF_FR_NR_COA_hPPARA was analyzed at the assay endpoint, ERF_FR_NR_COA_hPPARA, in the positive analysis fitting direction relative to DMSO as the negative control and baseline of activity. Using a type of binding reporter, gain-of-signal activity can be used to understand changes in binding as they relate to gene PPARA. To generalize the intended target to other relatable targets, this assay endpoint is annotated to the nuclear receptor intended target family, where the subfamily is non-steroidal.
Human cells are incubated for 3 hours at room temprature with GW7647 as control activator. Test Sample Requirements: Minimum for 1) Screen: 75 ul of 10 mM stock or 1 mg (pre-weighed) powder (assuming FW =<500 and purity 100%).
Turning to `O=C(O)C(F)(F)OC(F)(F)C(F)(F)OC(F)(F)F`, the compound was called inactive. The same measure, in the same setting: with `O=C(O)CCC(F)(F)C(F)(F)C(F)(F)F` the entry was “inactive”; with `O=C(Cl)C(F)(F)C(F)(F)C(F)(F)C(F)(F)C(F)(F)C(F)(F)F`, “inactive”; with `O=S(=O)(O)C(F)(F)C(F)(F)C(F)(F)C(F)(F)C(F)(F)C(F)(F)F`, “inactive”. On to `O=C(O)C(F)(F)C(F)(F)C(F)(F)C(F)(F)C(F)(F)C(F)(F)C(F)(F)F`, for which the compound was classed as inactive and the AC50 is 3.17 µM (active). Turning to `CN(CCOc1ccc(CC2SC(=O)NC2=O)cc1)c1ccccn1` (stereo not drawn), the call was inactive.

Take `O=C(O)C(F)(F)C(F)(F)C(F)(F)C(F)(F)C(F)(F)C(F)(F)F`: the compound was called inactive. `O=S(=O)(O)C(F)(F)C(F)(F)C(F)(F)C(F)(F)C(F)(F)C(F)(F)C(F)(F)C(F)(F)F`: the result was inactive. Same read-out and setting: the value for `O=C(O)C(F)(F)C(F)(F)C(F)(F)C(F)(F)C(F)(F)C(F)(F)C(F)F` was “inactive”; that for `CC(C)(Oc1ccc(C(=O)c2ccc(Cl)cc2)cc1)C(=O)O` was “inactive”; that for `O=C(CC(=O)C(F)(F)C(F)(F)C(F)(F)F)c1cccs1` was “inactive”. Still for that read-out and setting: with `O=C(O)C(F)(F)C(F)(F)C(F)(F)C(F)(F)C(F)(F)C(F)(F)C(F)(F)C(F)(F)Cl` the entry was “inactive”.

The values above are taken from PubChem BioAssay AID2284367 (EPA ToxCast).
